High-throughput results: PubChem, several laboratories
Shown is part of a subset that was picked to be rich in hits.
TcdB inh: TcdB glycohydrolase inhibitors, primary screen, biochemical, single point, plate reader. TcdB glycohydrolase enzymatic assay. inhibition, % at 9.99 µM. 0.24% of 350,000 active. AID 652162, 2013; in the data active = inhibition above about 10%
Bead autofluor: counter-screen for toxin protease inhibitors: compound fluorescence | compound autofluorescence counterscreen, microsphere flow cytometry; hits give high values | fluorescence intensity (no concentration beside the values) | 3.1% of 360,000 active | AID 624483; in the data active = fluorescence intensity above about 16000; inconclusive = no clear call, values can overlap the other calls
BoNT F protease: BoNT/F light chain protease inhibitors, primary screen, biochemical, flow cytometry, MLPCN library; Multiplex microsphere protease cleavage assay; 0.22% of 360,000 active; AID 588497, 2011; inhibition, % at 10 µM; in the data active = inhibition above about 35%, passing the limit was not always enough; inconclusive = no clear call, values can overlap the other calls
Anthrax LF prot: Bacillus anthracis LF protease inhibitors, primary screen, biochemical, multiplex microsphere, MLPCN library; 0.12% of 360,000 active; inhibition, % at 10 µM; multiplex microsphere protease cleavage assay; Lethal factor (Bacillus anthracis), P15917; AID 588501, 2011
BoNT A protease: BoNT/A light chain protease inhibitors, primary screen, biochemical, flow cytometry, MLPCN library; 0.17% of 360,000 active; inhibition, % at 10 µM; multiplex microsphere protease substrate cleavage; Botulinum neurotoxin type A light chain protease (Clostridium botulinum A str. ATCC 3502)
Large screens that a line does not name were inactive; ! = a repeat was not active. Rule as the data show it, unless noted: active = inhibition above about 30%; inconclusive = no clear call, values can overlap the other calls; inactive = below that.

C=Cc1c(C)c2cc3[nH]c(cc4nc(cc5nc(cc1[nH]2)C(C)=C5CCC(=O)O)C(CCC(=O)O)=C4C)c(C)c3C=C	BoNT A protease 42.9!
FC(F)(F)c1cc(CCN2CCNC[C@H]2Cc2cccc3ccccc23)cc(C(F)(F)F)c1	TcdB inh 11
CC(=O)c1cccc(NC(=O)c2oc(C)nc2C)c1	Bead autofluor 24179 (no result: TcdB inh)
COc1ccc2ccccc2c1CN1CCSCC1	BoNT F protease inconclusive
COc1ccc(CN(C)C[C@@H]2Oc3c(NC(=O)CCCCCC(=O)Nc4ccccc4N)cccc3C(=O)N([C@@H](C)CO)C[C@H]2C)cc1	none (no result: Bead autofluor, BoNT F protease, Anthrax LF prot, BoNT A protease)
O=C(Oc1ccc(-c2cn3c(n2)SCC3)cc1)c1ccccc1	Bead autofluor 20792 (no result: TcdB inh)
O=C(NCc1ccc(F)cc1)C(c1ccncc1)N(C(=O)c1csnn1)C1CC1 (stereo unspecified)	none (no result: TcdB inh)
CCOC(=O)CN(C(=O)Cn1nnc(-c2ccc(C)cc2)n1)C(CC)C(=O)NC1CCCC1 (stereo unspecified)	Bead autofluor 22718 (no result: TcdB inh)
COc1ccc(C(=O)NCC23C=CC(O2)C2C(=O)N(Cc4ccccc4)C(=O)C23)cc1 (stereo unspecified)	Bead autofluor 19591, BoNT A protease inconclusive (no result: TcdB inh)
COc1ccc([N+](=O)[O-])cc1NC(=S)NC(C)=O	TcdB inh 16
Cc1nc2ncnn2c(C)c1CCC(=O)NCc1ccccc1	Bead autofluor 20501 (no result: TcdB inh)
Cc1cc(N2CCN(Cc3ccccc3)CC2)n2nc(C)c(-c3ccccc3)c2n1	Bead autofluor 22404 (no result: TcdB inh)
O=C(Cc1ccccn1)NCC[C@H]1CC[C@H](NS(=O)(=O)c2ccc(Cl)cc2)[C@H](CO)O1	none (no result: Bead autofluor, BoNT F protease, Anthrax LF prot, BoNT A protease)
CCOC(=O)C1=C(c2ccccc2)N=c2sc(=Cc3cc(OC)c(OC)c(OC)c3)c(=O)n2C1c1cccs1 (stereo unspecified)	Anthrax LF prot 36.7, BoNT A protease 32.4
CCN(CC)S(=O)(=O)c1ccc(Cl)c(C(=O)Nc2nnc(C)s2)c1	Bead autofluor 23810, BoNT A protease inconclusive (no result: TcdB inh)
Cc1cc(C)n(CC(C)NCc2cn[nH]c2-c2cccc3ccccc23)n1 (stereo unspecified)	none
CCSc1nnc2n1C(C)(C)Cc1ccccc1-2	none (no result: TcdB inh)
Cc1ccc(-c2nn(CC(=O)NCC3CCCO3)c(=O)c3ccccc23)cc1 (stereo unspecified)	Bead autofluor 23922
CCOC(=O)c1c(-c2ccc(C)o2)csc1NC(=O)COC(=O)c1cccs1	none (no result: TcdB inh)
O=C(CCSCCc1ccccn1)Nc1ccc(Cl)cn1	Bead autofluor 20129, BoNT A protease inconclusive (no result: TcdB inh)
CCN1CCN(C(=S)c2ccc(OCC(=O)NCc3ccccc3)cc2)CC1	none
CCN1CCN(C(=O)c2ccc(CS(=O)(=O)Cc3ccccc3F)o2)CC1	Bead autofluor 25125
Cc1cc(C)c(S(=O)(=O)c2cccc(Cl)c2)c(Cl)n1	none
O=C(NCc1ccc(F)cc1)N[C@@H](Cc1ccccc1)C(=O)O	Bead autofluor 22456 (no result: TcdB inh)
CC(C(=O)NCC1CCCO1)N(C(=O)c1snc(C(N)=O)c1N)c1ccccc1 (stereo unspecified)	Bead autofluor 23246 (no result: TcdB inh)
CCCC(=O)Nc1ccc2c(c1)OC[C@@H](C)N(CC1CCCC1)C[C@H](C)[C@H](OC)CN(C)C2=O	none (no result: Bead autofluor, BoNT F protease, Anthrax LF prot, BoNT A protease)
COc1ccc(S(=O)(=O)Nc2cccc3c2O[C@H](CN(C)S(=O)(=O)c2ccc(OC)cc2)[C@H](C)CN([C@H](C)CO)C3=O)cc1	none (no result: Bead autofluor, BoNT F protease, Anthrax LF prot, BoNT A protease)
CC(=O)Nc1ccc(OC(=O)c2cc([N+](=O)[O-])ccc2Cl)cc1	none
CCOC(=O)CSc1nnc2n1C(C)(C)Cc1ccccc1-2	Bead autofluor 16513 (no result: TcdB inh)
COc1ccc(NC(=O)Nc2ccc3c(c2)C(=O)N([C@@H](C)CO)C[C@@H](C)[C@@H](CN(C)S(=O)(=O)c2ccc(C)cc2)O3)cc1	none (no result: Bead autofluor, BoNT F protease, Anthrax LF prot, BoNT A protease)
CC(C)C#Cc1ccc([C@@H]2[C@H](CO)N3CCCCN(CC4CC4)C[C@@H]23)cc1	none (no result: Bead autofluor, BoNT F protease, Anthrax LF prot, BoNT A protease)
O=C(Nc1ccccc1C(=O)NCc1ccccc1)c1ccccc1	Bead autofluor 22302 (no result: TcdB inh)
NC(=O)Cn1c(=O)n(CCc2ccccc2)c(=O)c2c3c(sc21)CCCC3	Bead autofluor 16478 (no result: TcdB inh)
C[C@@H]1CN([C@H](C)CO)C(=O)Cc2cc(NC(=O)CCCCCC(=O)Nc3ccccc3N)ccc2O[C@H]1CN(C)C(=O)Nc1ccccc1	none (no result: Bead autofluor, BoNT F protease, Anthrax LF prot, BoNT A protease)
CN(C)c1ccc2c(c1)[C@@H]1C[C@H](CC(=O)N3CCCCC3)O[C@H](CO)[C@@H]1O2	none (no result: Bead autofluor, BoNT F protease, Anthrax LF prot, BoNT A protease)
c1ccc2oc(NC3=NCN(C4CCCCC4)CN3)nc2c1	none (no result: Bead autofluor, BoNT F protease, Anthrax LF prot, BoNT A protease)
C[C@@H]1CN([C@H](C)CO)C(=O)c2cccc(NS(C)(=O)=O)c2O[C@@H]1CN(C)S(C)(=O)=O	none (no result: Bead autofluor, BoNT F protease, Anthrax LF prot, BoNT A protease)
Cc1occc1C(=O)O/N=C(\N)c1ccc(Cl)cc1	BoNT F protease 40
O=C(Nc1cc(S(=O)(=O)N2CCOCC2)ccc1N1CCOCC1)c1ccccc1Cl	TcdB inh 14
O=C(NC(Cc1ccccc1)C(=O)N1CCC2(CC1)OCCO2)C1CCCCC1 (stereo unspecified)	none (no result: TcdB inh)
C[C@@H]1CN([C@H](C)CO)C(=O)c2cc(NC(=O)Nc3cccc4ccccc34)ccc2O[C@@H]1CN(C)CC1CCCCC1	none (no result: Bead autofluor, BoNT F protease, Anthrax LF prot, BoNT A protease)
O=C1C(=O)N(c2cccc(Cl)c2)C(c2ccccc2[N+](=O)[O-])/C1=C(\O)c1ccccc1 (stereo unspecified)	Bead autofluor 21218
COc1ccc(-c2[nH]nc3c2C(c2ccsc2)C(C#N)=C(N)O3)cc1 (stereo unspecified)	Bead autofluor 16667 (no result: TcdB inh)
COc1ccc(CN(C)C[C@@H]2Oc3ccc(NC(=O)CCCCCC(=O)Nc4ccccc4N)cc3CC(=O)N([C@H](C)CO)C[C@@H]2C)cc1	none (no result: Bead autofluor, BoNT F protease, Anthrax LF prot, BoNT A protease)
COc1ccc2c3c(n(C)c2c1)[C@H](CO)N(C(=O)Nc1ccc(F)cc1)CC31CN(CC2CCOCC2)C1	none (no result: Bead autofluor, BoNT F protease, Anthrax LF prot, BoNT A protease)
CCN(CC)CC(=O)Nc1sc(C)cc1C(=O)c1ccc(C)cc1	BoNT F protease inconclusive
COc1ccc(S(=O)(=O)N(C)C[C@@H]2Oc3ccc(NS(=O)(=O)c4cn(C)cn4)cc3CC(=O)N([C@@H](C)CO)C[C@@H]2C)cc1	none (no result: Bead autofluor, BoNT F protease, Anthrax LF prot, BoNT A protease)
O=C(N[C@@H]1CC[C@@H](CCn2cc(-c3ccccn3)nn2)O[C@H]1CO)c1ccncc1	none (no result: Bead autofluor, BoNT F protease, Anthrax LF prot, BoNT A protease)
COc1ccc(NC(C)C(=O)Nc2ccc(C#N)cc2)cc1Cl (stereo unspecified)	Bead autofluor 22894, BoNT A protease inconclusive (no result: TcdB inh)
Cc1ccc(-n2nnnc2SCC(=O)NCCC2=CCCCC2)c(C)c1	Bead autofluor 20542 (no result: TcdB inh)
COC(=O)c1ccc(N2CCC(c3cc(-c4ccc(OC)cc4)n[nH]3)CC2)c([N+](=O)[O-])c1	Bead autofluor 23463 (no result: TcdB inh)
Cc1ccc(C)c(OCCCN2CCCC2)c1	Bead autofluor 21161 (no result: TcdB inh)
O=S(=O)(/N=C(/Nc1cccnc1)c1ccccc1)c1ccc(F)cc1F	Bead autofluor inconclusive
Cc1nc2ccc3[nH]snc3c2n1	Bead autofluor 23032 (no result: TcdB inh)
C=CCOC(=O)C1=C(C)OC(N)=C(C(=O)OCC)C12C(=O)N(CC(N)=O)c1ccccc12 (stereo unspecified)	Bead autofluor 19254, BoNT A protease inconclusive (no result: TcdB inh)
O=C(C[C@@H]1CC[C@H]2[C@@H](COC[C@H](O)CN2C(=O)C2CCCC2)O1)NCc1ccncc1	none (no result: Bead autofluor, BoNT F protease, Anthrax LF prot, BoNT A protease)
CN1C/C(=C/c2ccncc2)C(=O)/C(=C/c2ccncc2)C1	none
CCn1c(CNC(=O)COc2c(C)cccc2C)nnc1SCC(=O)Nc1nccs1	Bead autofluor 17164 (no result: TcdB inh)
COc1ccccc1N1CCN(C(=O)C(NS(=O)(=O)c2cccs2)c2ccccc2)CC1 (stereo unspecified)	Bead autofluor 16978 (no result: TcdB inh)
